Measurements: PubChem BioAssay (Tox21)
Records with an inconclusive call do not appear. Calls of active or inactive are those of the source. Unless noted, calls follow the shape of the dose curve; as a rule, active = well fitted curve in the direction sought with a large enough effect in the repeat runs; inconclusive = weak or mixed curves; inactive = no such curve, though single readings can be large; an effect the other way counts as inactive or inconclusive.

Assays:
[1] = qHTS assay to identify small molecule agonists of the hypoxia (HIF-1) signaling pathway (AID 1224846; active = well fitted activation curve with a large enough effect in the signal ratio in the repeat runs, not every such curve was filed as active; the % refers to the signal ratio)
Outline: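 Reporter induction in HRE-bla ME-180 cells is taken as agonism: cells sit 5 hrs after plating, receive compounds or DMSO only, incubate 17 hrs at 37C under 5% CO2, and are loaded with CCF4-AM for beta-lactamase FRET measurement.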

[2] = qHTS assay to identify small molecule agonists of H2AX - cell viability counter screen (AID 1224847; calls by dose curve; also: top concentration of the series differs between compounds; nearly all actives have a fitted effect of over 30% in size)
Outline: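 Cytotoxicity counter screen in wild-type CHO-K1 cells: a 3 hr compound treatment at 37C across 15 concentrations, followed by CellTiter-Glo luminescence to gauge viable cells.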

[3] = qHTS assay to identify small molecule antagonists of the estrogen related receptor (ERR) signaling pathway from Tox21 library (AID 1224848); also: nearly all actives have a fitted effect of over 50% in size
Outline: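 First, 2,000 ERR cells per well were plated and held 6 h at 37 C/5% CO2. Next, compounds in DMSO were pinned in and left 18 h at 37 C. Finally, ONE-Glo was added and luminescence read after 30 min at room temperature.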

[4] = qHTS assay to identify small molecule agonists of the estrogen related receptor (ERR) signaling pathway from Tox21 library (AID 1224849; calls by dose curve; also: nearly all actives have a fitted effect of over 15% in size); settings: ERR reporter cell line, ONE-Glo luciferase, 18 h; at 92.4 µM (top of the series) unless noted
Outline: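 Tox21 compounds tested for ERR agonism in an NTP reporter cell line: 18 h treatment at 37 C, then ONE-Glo luminescence.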

[5] = qHTS RealTime-Glo MT Cell Viability Assay in HepG2 cells - 24 hour (AID 1224867); also: nearly all actives have a fitted effect of over 50% in size
Outline: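 Luminescence read-out: viable HepG2 cells reduce a prosubstrate to a NanoLuc substrate, giving a signal proportional to live cell number. Reads taken at 0, 8, 16, 24, 32 and 40 h of compound exposure at 37 C.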

[6] = qHTS RealTime-Glo MT Cell Viability Assay in HEK293 cells - 32 hour (AID 1224868); also: top concentration of the series differs between compounds; nearly all actives have a fitted effect of over 50% in size
Outline: (§1)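 Nonlytic real-time viability readout: viable cells convert prosubstrate to NanoLuc substrate, giving luminescence proportional to live cell number. HEK293, 600 cells/well, compound added after 5 h, continuous culture at 37 C.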

[7] = qHTS RealTime-Glo MT Cell Viability Assay in HepG2 cells - 40 hour (AID 1224870); also: nearly all actives have a fitted effect of over 50% in size
Outline: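 HepG2 cells mixed with RealTime-Glo MT reagents (NanoLuc plus cell-permeant prosubstrate) were seeded at 600 cells/well, incubated 5 h at 37 C/5% CO2, then pinned with compounds in DMSO; nonlytic luminescence tracked viability during 40 h treatment.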

[8] = A CellTox Green Cytotoxicity Assay to monitor cytotoxicity in HEK293 cells - 40 hour (AID 1224871); also: nearly all actives have a fitted effect of over 45% in size
Outline: (§2)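 Tox21 screen in HEK293: membrane-impermeant cyanine dye fluoresces on binding dead-cell DNA; compound pinned 5 h post-seeding, plates held at 37 C, signal read repeatedly through 40 h.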

[9] = qHTS RealTime-Glo MT Cell Viability Assay in HEK293 cells - 16 hour (AID 1224872)
Outline: as §1

[10] = A CellTox Green Cytotoxicity Assay to monitor cytotoxicity in HEK293 cells - 0 hour (AID 1224869); also: nearly all actives have a fitted effect of over 50% in size
Outline: as §2
% is scaled to controls: 0 for no effect and ±100 for the full control effect.

CCCOC(OCCC)OCCC
inactive: outcome [1] | Potency [2] | Potency [3] | activity change, positive = activation [4] 4.24% | outcome [5] | Potency [6] | outcome [7] | Potency [8] | Potency [9]

COC(=O)c1ccccc1C(=O)c1ccc(OCCN2CCCCC2)cc1
inactive: outcome [1] | Potency [2] | Potency [3] | activity change, positive = activation [4] 1.12% [at 42.5 µM] | outcome [5] | outcome [10] | outcome [7] | Potency [8] | Potency [9]

CCNC(=O)C1CC(C)CCC1C(C)C (centres undefined)
inactive: outcome [1] | Potency [2] | Potency [3] | activity change, positive = activation [4] -8.38% | outcome [5] | Potency [6] | outcome [7] | Potency [8] | Potency [9]

Cc1ccc(S(=O)(=O)O)c(C)c1
inactive: outcome [1] | Potency [2] | Potency [3] | activity change, positive = activation [4] 16.9% | outcome [5] | Potency [6] | outcome [10] | outcome [7] | Potency [9]

COCCOCCOCCOCCOCCO
inactive: outcome [1] | Potency [2] | Potency [3] | activity change, positive = activation [4] 2.08% | Potency [6] | outcome [10] | outcome [7] | Potency [8] | Potency [9]

O=C(O)c1cc(Br)c(O)c(Br)c1
inactive: outcome [1] | Potency [2] | Potency [3] | activity change, positive = activation [4] 4.86% | Potency [6] | outcome [10] | outcome [7] | Potency [8] | Potency [9]

BrCCCCCBr
inactive: outcome [1] | Potency [2] | Potency [3] | activity change, positive = activation [4] 6.39% | outcome [5] | Potency [6] | outcome [7] | Potency [8] | Potency [9]

CC(C)CC(C)CC(C)CC(C)COC(=O)c1ccccc1C(=O)OCC(C)CC(C)CC(C)CC(C)C (centres undefined)
inactive: outcome [1] | Potency [2] | Potency [3] | activity change, positive = activation [4] -6.15% | outcome [5] | Potency [6] | outcome [10] | outcome [7] | Potency [9]

COC(=O)CCCCCCCC(=O)OC
inactive: outcome [1] | Potency [2] | Potency [3] | activity change, positive = activation [4] 1.98% | outcome [5] | Potency [6] | outcome [7] | Potency [8] | Potency [9]

C[C@@H](Oc1ccc(CNC(=O)c2cccnc2Oc2ccc3c(c2)OCO3)c(F)c1)C(=O)O
inactive: outcome [1] | Potency [2] | Potency [3] | activity change, positive = activation [4] 4.43% | Potency [6] | outcome [10] | outcome [7] | Potency [8] | Potency [9]

COC(=O)C1CC(=O)C(C(=O)OC)CC1=O (centres undefined)
inactive: activation [1] 0.935% [at 7.01 µM] | activity change, negative = cytotoxicity [2] -2.76% [at 14 µM] | activity, negative = inhibition [3] -0.445% [at 8.39 µM] | activity change, positive = activation [4] -0.229% [at 8.39 µM] | activity change, negative = cytotoxicity [5] 1.03% [at 6.97 µM] | activity change, negative = cytotoxic [6] 1.1% [at 6.97 µM] | cytotoxicity [10] -3.09% [at 6.97 µM] | cytotoxicity increase [8] 1.85% [at 6.97 µM] | activity change, negative = cytotoxicity [9] 7.32% [at 6.97 µM]

O=C(OCc1ccccc1)C(=O)OCc1ccccc1
inactive: outcome [1] | Potency [2] | Potency [3] | activity change, positive = activation [4] 0.466% | outcome [5] | outcome [7] | Potency [9]

O=C1O[C@@H]2[C@@H](O)[C@H](O)O[C@@H]2[C@H]1O
inactive: outcome [1] | Potency [2] | Potency [3] | activity change, positive = activation [4] -1.02% | Potency [6] | outcome [10] | outcome [7] | Potency [8] | Potency [9]

CC(=O)Nc1ccc(S(=O)(=O)Cl)cc1
inactive: outcome [1] | Potency [2] | Potency [3] | activity change, positive = activation [4] -0.863% | outcome [5] | Potency [6] | outcome [10] | outcome [7] | Potency [9]

CC(COC(C)(C)C)OCCCO (centres undefined)
inactive: outcome [1] | Potency [2] | Potency [3] | activity change, positive = activation [4] 3.31% | outcome [5] | outcome [10] | outcome [7] | Potency [8] | Potency [9]

Nc1ccc2cc(S(=O)(=O)O)cc(O)c2c1
inactive: outcome [1] | Potency [2] | Potency [3] | activity change, positive = activation [4] 1.3% | outcome [5] | Potency [6] | outcome [7] | Potency [9]

COc1ccc(OC)c(Cl)c1
inactive: outcome [1] | Potency [2] | Potency [3] | activity change, positive = activation [4] -2.23% | outcome [5] | outcome [10] | outcome [7] | Potency [9]

CC(C(=O)O)c1ccc2c(c1)CC(=O)c1ccccc1S2 (centres undefined)
inactive: outcome [1] | Potency [2] | Potency [3] | activity change, positive = activation [4] 4.13% [at 42.5 µM] | outcome [5] | Potency [6] | outcome [7] | Potency [8] | Potency [9]

COc1ccc(Br)c(C)c1
inactive: outcome [1] | Potency [2] | Potency [3] | activity change, positive = activation [4] -0.068% | outcome [5] | Potency [6] | outcome [7] | Potency [8] | Potency [9]

COc1ccc(-c2cc(=O)c3c(O)cc(O[C@@H]4O[C@H](CO[C@@H]5O[C@@H](C)[C@H](O)[C@@H](O)[C@H]5O)[C@@H](O)[C@H](O)[C@H]4O)cc3o2)cc1O
inactive: outcome [1] | Potency [2] | Potency [3] | activity change, positive = activation [4] -13.8% [at 42.5 µM] | outcome [5] | Potency [6] | outcome [10] | outcome [7] | Potency [9]

Cc1nc2n(c(=O)c1CCN1CCC(c3noc4cc(F)ccc34)CC1)CCC[C@H]2O
inactive: activation [1] -0.458% [at 15.8 µM] | activity change, negative = cytotoxicity [2] -0.277% [at 31.6 µM] | activity, negative = inhibition [3] 3.9% [at 19 µM] | activity change, positive = activation [4] 2.19% [at 19 µM] | activity change, negative = cytotoxicity [5] 1.28% [at 15.8 µM] | cytotoxicity [10] 0.136% [at 15.8 µM] | activity change, negative = cytotoxic [7] 0.984% [at 15.8 µM] | cytotoxicity increase [8] 6.76% [at 15.8 µM]

On1nnc2ccccc21
inactive: outcome [1] | Potency [2] | Potency [3] | activity change, positive = activation [4] 9.52% | outcome [5] | outcome [10] | outcome [7] | Potency [8] | Potency [9]

CN(C)CCOCCO
inactive: outcome [1] | Potency [2] | Potency [3] | activity change, positive = activation [4] 6.59% | outcome [5] | Potency [6] | outcome [7] | Potency [9]

CCC(C)(CCC(C)C)C(=O)O (centres undefined)
inactive: outcome [1] | Potency [2] | Potency [3] | activity change, positive = activation [4] -1.46% | Potency [6] | outcome [10] | outcome [7] | Potency [8] | Potency [9]

O=C1c2cccc3c2[C@H](CCC3)CN1[C@@H]1CN2CCC1CC2
inactive: outcome [1] | Potency [2] | Potency [3] | outcome [5] | outcome [10] | outcome [7] | Potency [8] | Potency [9]
active: activity change, positive = activation [4] 20.8% [at 42.5 µM]

CC1COc2ccccc2N1 (centres undefined)
inactive: outcome [1] | Potency [2] | Potency [3] | activity change, positive = activation [4] 13.7% | outcome [5] | outcome [10] | outcome [7] | Potency [8] | Potency [9]

C[Si](C)=O
inactive: activation [1] -1.19% [at 7.01 µM] | activity change, negative = cytotoxicity [2] -6.59% [at 14 µM] | activity, negative = inhibition [3] 1.05% [at 8.39 µM] | activity change, positive = activation [4] 0.654% [at 8.39 µM] | activity change, negative = cytotoxicity [5] 0.943% [at 6.97 µM] | activity change, negative = cytotoxic [6] 1.65% [at 6.97 µM] | cytotoxicity [10] 2.11% [at 6.97 µM] | activity change, negative = cytotoxic [7] -3.86% [at 6.97 µM] | activity change, negative = cytotoxicity [9] 2.27% [at 6.97 µM]

CCCCN
inactive: outcome [1] | Potency [2] | Potency [3] | activity change, positive = activation [4] 3.11% [at 42.5 µM] | outcome [5] | Potency [6] | outcome [10] | outcome [7] | Potency [9]

CNC(=O)[C@H]1O[C@@H](n2cnc3c(NCc4cc(Cl)ccc4OCc4cc(C)no4)ncnc32)[C@H](O)[C@@H]1N
inactive: outcome [1] | Potency [2] | Potency [3] | activity change, positive = activation [4] -1.8% | outcome [5] | outcome [10] | outcome [7] | Potency [8] | Potency [9]

CN(C)c1ccc(C=O)cc1
inactive: outcome [1] | Potency [2] | Potency [3] | activity change, positive = activation [4] 0.183% | outcome [5] | outcome [10] | outcome [7] | Potency [9]

BrCc1cccc(Oc2ccccc2)c1
inactive: outcome [1] | Potency [2] | Potency [3] | activity change, positive = activation [4] 0.526% | outcome [5] | Potency [6] | outcome [10] | outcome [7] | Potency [9]

CCCCOC(=O)c1ccccc1
inactive: outcome [1] | Potency [2] | Potency [3] | activity change, positive = activation [4] 1.54% | outcome [5] | Potency [6] | outcome [7] | Potency [8] | Potency [9]

CC(C)=CCOC(=O)c1ccccc1
inactive: outcome [1] | Potency [2] | Potency [3] | activity change, positive = activation [4] 2.82% | outcome [5] | Potency [6] | outcome [10] | outcome [7] | Potency [9]

CN=C(NC#N)Nc1ccc(C2=NNC(=O)CC2C)cc1 (centres undefined)
inactive: outcome [1] | Potency [2] | Potency [3] | activity change, positive = activation [4] 5.55% [at 42.5 µM] | Potency [6] | outcome [10] | outcome [7] | Potency [9]

C=C(C)C(=O)OCC(C)(C)COC(=O)C(=C)C
inactive: outcome [1] | Potency [2] | Potency [3] | activity change, positive = activation [4] 0.866% | outcome [10] | outcome [7] | Potency [9]

COc1ccc2c(c1)C(=O)N(CCc1ccc(S(=O)(=O)NC(=O)NC3CCCCC3)cc1)C(=O)C2(C)C
inactive: outcome [1] | Potency [2] | outcome [5] | Potency [6] | outcome [10] | outcome [7] | Potency [8] | Potency [9]

O=C(O)Cc1cn(-c2ccccc2)nc1-c1ccc(Cl)cc1
inactive: outcome [1] | Potency [2] | outcome [5] | Potency [6] | outcome [10] | outcome [7] | Potency [8] | Potency [9]

C=Cc1ccccn1
inactive: outcome [1] | Potency [2] | outcome [5] | Potency [6] | outcome [10] | outcome [7] | Potency [8] | Potency [9]
